Compound activity from PubChem.
The list is not random: actives were taken first. Their share in the collection is about 2.9%.
PAFAH2 FP inh = PAFAH2 (human) inhibition; Q99487; recombinant PAFAH2, FP-rhodamine activity probe, fluorescence polarization; inhibition, % at 3.39 µM; hit rate 0.99% among 340,000;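 active = inhibition above the mean over all tested compounds plus 3 SD, cut at about 30% in these data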;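 also: inhibitors block probe labeling of enzyme so polarization drops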
Fam108B counter = Fam108B inhibition, counter-screen for RBBP9 inhibitors; recombinant Fam108B, FP-Rh probe fluorescence polarization; inhibition, % at 9.51 µM; hit rate 0.33% among 300,000;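 active = inhibition above the screen mean inhibition plus 3 SD, computed separately per campaign, cut at about 18% in these data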;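 also: inhibitors lower polarization as less probe binds the enzyme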
pPAFAH FP inh = inhibitors of human plasma PAF acetylhydrolase (pPAFAH) | recombinant pPAFAH, FP-rhodamine probe fluorescence polarization | inhibition, % at 3.39 µM | hit rate 1.5% among 330,000;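 active = inhibition above the mean inhibition across the screen plus 3 SD, cut at about 25% in these data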;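 also: inhibitors block binding of the rhodamine activity-based probe so polarization drops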
PME-1 inh = PME-1 (human) inhibition; Q9Y570; recombinant PME-1, FP-Rh probe fluorescence polarization; inhibition, % at 5.9 µM; hit rate 0.53% among 320,000; AID 2130;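 active = inhibition above the campaign mean of all compounds plus 3 SD, cut at about 26% in these data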;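 also: competitive labeling of PME-1 active site by serine hydrolase directed probe; inhibitors block probe labeling so polarization falls and inhibition rises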
Target sequence (Q9Y570 whole entry, looked up): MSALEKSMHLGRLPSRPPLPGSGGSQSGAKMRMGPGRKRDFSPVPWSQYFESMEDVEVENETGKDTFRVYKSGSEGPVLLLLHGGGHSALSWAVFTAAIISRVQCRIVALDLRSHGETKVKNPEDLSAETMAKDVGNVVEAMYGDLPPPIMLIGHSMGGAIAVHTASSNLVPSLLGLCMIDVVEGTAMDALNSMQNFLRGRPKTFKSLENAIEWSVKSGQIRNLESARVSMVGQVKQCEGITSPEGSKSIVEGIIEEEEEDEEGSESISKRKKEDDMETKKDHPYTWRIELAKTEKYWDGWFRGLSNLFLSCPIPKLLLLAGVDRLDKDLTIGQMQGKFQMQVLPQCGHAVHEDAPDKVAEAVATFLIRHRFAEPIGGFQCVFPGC
PAFAH1B2 inh = inhibitors of human PAFAH1B2; hit rate 1.2% among 340,000; inhibition, % at 3.39 µM; P68402; recombinant PAFAH1B2, FP-rhodamine activity probe, fluorescence polarization;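 active = inhibition above the mean of all tested compounds plus 3 SD, cut at about 24% in these data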
Target sequence (P68402 whole entry, looked up): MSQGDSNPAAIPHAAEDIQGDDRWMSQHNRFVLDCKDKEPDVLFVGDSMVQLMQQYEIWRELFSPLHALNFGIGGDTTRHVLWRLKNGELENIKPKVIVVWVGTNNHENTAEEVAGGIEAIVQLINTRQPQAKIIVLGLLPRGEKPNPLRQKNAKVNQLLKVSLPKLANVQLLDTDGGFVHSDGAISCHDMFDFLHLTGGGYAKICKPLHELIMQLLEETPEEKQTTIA
PAFAH1B3 FP inh = inhibitors of human PAFAH1B3 | Q15102 | recombinant PAFAH1B3, FP-rhodamine probe, fluorescence polarization | inhibition, % at 3.39 µM | hit rate 0.28% among 340,000;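 active = inhibition above the screen-wide average of all tested compounds plus 3 SD, cut at about 25% in these data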
Each line names hits and unclear results; the compound was inactive in the other large screens.

CSCCC(NC(=O)c1ccccc1Cl)C(=O)Nc1cccc(S(=O)(=O)N2CCCC2)c1 (stereo not given)	none
Cc1nc2ccc(NC(=O)Cc3ccccc3F)cc2s1	none
CCOc1ccc(NS(=O)(=O)c2ccc(NC(=S)NC(=O)C(C)C)cc2)cc1	pPAFAH FP inh 32.9
Cc1ccc(S(=O)(=O)NNC(=O)c2cnn(-c3ccccc3)c2-n2cccc2)cc1	PAFAH1B2 inh 28.2
O=C(CC(c1ccccc1)(c1ccccc1)c1ccccc1)N[C@@H](Cc1ccccc1)C(=O)O	PAFAH1B2 inh 25
COc1ccc(NS(=O)(=O)c2ccc(C(=O)N(C)Cc3ccc(C)o3)cc2)cc1	pPAFAH FP inh 32 (no result: Fam108B counter, PME-1 inh)
CCn1c(C)c(/C=N/Nc2nc3ccccc3s2)c2ccccc21	PME-1 inh 35
CCN(C[C@H]1N[C@@](CC)(C(=O)OC)[C@H]2C(=O)N(C)C(=O)[C@@H]12)C(=O)NC(C)C	none (no result: Fam108B counter, PME-1 inh)
COc1ccccc1N(Cc1ccccc1)S(=O)(=O)c1cccc(C(=O)Nc2cc(C)ccn2)c1	none
O=C(NCC1CCCO1)C(C(=O)c1ccccc1)n1ccccc1=O (stereo not given)	none
O=C(NNC(=O)C12CC3CC(CC(Cl)(C3)C1)C2)c1csc(N2CCOCC2)n1	PAFAH1B2 inh 33.0
O=C1C(=Cc2ccco2)C(=O)c2ccccc21	pPAFAH FP inh 28
Cc1ccc(S(=O)(=O)N2CCOCC2)cc1NC(=O)COC(=O)c1ccccc1OCc1c(C)noc1C	PME-1 inh 32.2
CC(=O)Nc1cccc(OCCCNC(=O)c2cccc3ccccc23)c1	none (no result: PAFAH2 FP inh, PAFAH1B2 inh, PAFAH1B3 FP inh)
Cc1ccc(NS(=O)(=O)c2ccc(C(=O)NCCN3CCOCC3)cc2)cc1	pPAFAH FP inh 25 (no result: Fam108B counter, PME-1 inh)
N#CC1=C(N)OC2=C(C(=O)CCC2)C1c1cc2c(cc1Cl)OCO2 (stereo not given)	none
Cc1ccc(S(=O)(=O)N(C)C)cc1NC(=O)COC(=O)CCC1CCCCC1	pPAFAH FP inh 33
CC(C)Oc1cccc(C(=O)C2CCCN(C(=O)CCc3cnn(C)c3)C2)c1 (stereo not given)	none
COc1cc(N)ccc1NC(=O)c1cc2ccccc2o1	none
CCOC(=O)c1ccc(NC(=O)C2(c3ccc(Cl)cc3)CCCC2)cc1	PAFAH1B2 inh 29
Cc1ccc(S(=O)C(c2ccccc2)c2ccccc2)cc1 (stereo not given)	none (no result: Fam108B counter, pPAFAH FP inh, PME-1 inh)
Cc1ccc(S(=O)(=O)N2CCCCC2)cc1NC(=O)COC(=O)Cc1cccc2ccccc12	none
COCC(=O)N[C@@H]1c2ccccc2CC[C@@H]1OCc1ccccc1	none (no result: Fam108B counter, PME-1 inh)
COc1ccc(C(CC(=O)O)c2cc(OC)c(OC)c(OC)c2)cc1OC (stereo not given)	none (no result: Fam108B counter, pPAFAH FP inh, PME-1 inh)
O=C(CCSc1ccc(Cl)cc1)c1ccco1	PAFAH1B2 inh 28.1
COCCCN(C(=S)NC(=O)c1ccc(C(C)(C)C)cc1)c1c(N)n(Cc2ccccc2)c(=O)[nH]c1=O	PAFAH1B2 inh 27
O=C1c2ccccc2[C@@H]2C[C@H]3O[C@H]3CCN12	none (no result: Fam108B counter, PME-1 inh)
O=C(Oc1ccc2c(-c3ccccc3)cc(=O)oc2c1)C1CCCCC1	pPAFAH FP inh 31.5
O=C(OCCN=C1NS(=O)(=O)c2ccccc21)c1ccccc1F	none
O=C(CSc1ccc(F)cc1)Nc1ccccc1N1CCOCC1	PAFAH1B2 inh 25.6
Cc1c2cc[n+](CCN3CCCCC3)cc2c(C)c2c1[nH]c1ccc(O)cc12	none (no result: Fam108B counter, pPAFAH FP inh, PME-1 inh)
Cc1ccc(C(=O)NN2C(=O)c3ccc(S(=O)(=O)c4ccc(C(=O)O)cc4)cc3C2=O)cc1	PAFAH1B2 inh 24.2
CC1CCc2c(sc(NC(=O)CSc3nc(N)cc(=O)[nH]3)c2C(N)=O)C1 (stereo not given)	none (no result: Fam108B counter, pPAFAH FP inh, PME-1 inh)
COCCNC(=O)CCc1ccc(S(=O)(=O)Nc2ccc(C)cc2)cc1	pPAFAH FP inh 25
COc1ccc(/C=C/C(=O)OCC(=O)Nc2ccc(Cl)cn2)cc1	none
CC(C)=C1CCC(C)CC1=NNC(N)=S (stereo not given)	PAFAH1B2 inh 27.3 (no result: Fam108B counter, pPAFAH FP inh, PME-1 inh)
CC(C)(C)c1ccc(C2=CC(c3ccccc3F)n3ncnc3N2)cc1 (stereo not given)	PAFAH1B2 inh 48
CN(C(=O)COC(=O)c1cc(NS(=O)(=O)c2cc([N+](=O)[O-])ccc2Cl)ccc1O)C1CCCCC1	PAFAH1B2 inh 26.3
COc1ccc(OC)c(CN2CCN(C(=O)CNC(=O)c3ccc(C(C)(C)C)cc3)CC2)c1	none (no result: Fam108B counter)
COc1ccccc1C(=O)NCCC(=O)N1CC(C)OC(C)C1 (stereo not given)	none (no result: Fam108B counter, pPAFAH FP inh, PME-1 inh)
Cc1ccc(CCNS(=O)(=O)c2ccc3c(c2)NC(=O)C(C)C(=O)N3)cc1 (stereo not given)	PAFAH1B2 inh 27.0
CCOc1ccc(NS(=O)(=O)c2ccc(C(=O)NCCN3CCOCC3)cc2)cc1	pPAFAH FP inh 32
CC1CCc2c(sc(NC(=O)c3ccc(Cn4cc([N+](=O)[O-])cn4)o3)c2C#N)C1 (stereo not given)	pPAFAH FP inh 31
COCCn1c(SCCCC(=O)c2ccc(Br)cc2)nnc1-c1ccncc1	none
CC(=O)N(/N=C1/C(=O)Nc2ccccc21)c1ccccc1	none
CNC(=O)C(=O)Nc1nc(C23CC4CC(CC(C4)C2)C3)cs1	PAFAH1B2 inh 26
CCOC(=O)c1c(OCC)[nH]c2c1cc(O)c1ccccc12	pPAFAH FP inh 27, PME-1 inh 39
N#Cc1ccc(NC(=O)COC(=O)C2=COCCO2)cc1	none
CCN(CC)CC(=O)NCC1(c2ccccc2)CCCC1	PAFAH1B2 inh 26
CCOC(=O)[C@@H]1CSCCS(=O)(=O)N1Cc1ccccc1Br	none (no result: Fam108B counter, pPAFAH FP inh, PME-1 inh)
COC(=O)CNC(=O)COC(=O)/C=C/c1ccc(F)cc1	none
CCOc1ccccc1/C=C(/C#N)C(N)=O	none
Cc1ccc(-c2csc(NCCn3c(C)nc4cc(C(F)(F)F)ccc43)n2)cc1	PAFAH1B2 inh 36.7 (no result: Fam108B counter, PME-1 inh)
O=C(c1cccc(C(F)(F)F)c1)C1CCCN(C(=O)/C=C/c2cnc[nH]2)C1 (stereo not given)	none (no result: Fam108B counter, pPAFAH FP inh, PME-1 inh)
O=C(COC(=O)C1=COCCO1)Nc1cccc(S(=O)(=O)N2CCOCC2)c1	none
O=C(O)c1cccc(Nc2nc(-c3cc4ccccc4oc3=O)cs2)c1	none (no result: Fam108B counter, pPAFAH FP inh, PME-1 inh)
Cc1ccc(C(=O)NCC2(c3ccccc3)CCCC2)cc1	PAFAH1B2 inh 92
CCOc1ccc(NS(=O)(=O)c2ccc(-c3cnc(C4CC4)o3)cc2)cc1	pPAFAH FP inh 31.3
COCCN=c1scc(C)n1/N=C/C1CC2C=CC1C2 (stereo not given)	none
O=C(COC(=O)c1cccc(S(=O)(=O)N2CCc3ccccc32)c1)Nc1ncc(Cl)cc1Cl	none
Cc1noc(C)c1CSCC(=O)Nc1ccccc1N1CCCCC1	PAFAH1B2 inh 30
O=C(COC(=O)c1ccncc1)NCc1ccccc1	none
COc1ccc(C[C@H]2c3cc(O)c(OC)cc3CC[N+]2(C)[O-])cc1O (stereo not given in full)	none
